# Test results taken from PubChem BioAssay (NCI).
# The panel holds about 79,000 compounds, 15% with a hit somewhere; the sample as a whole holds those more often. Values without a mark were called inactive. Activity calls are given as the source filed them. Rule as the data show it: active = growth inhibition above about 70%; inactive = the rest.
# Tests used:
# [1] = NCI Yeast Anticancer Drug Screen. Data for the rad50 strain (AID 155);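 also: 0% = growth of vehicle-only cultures of the same strain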; details: S. cerevisiae rad50 strain growth inhibition; at 50.0 µM; hits give high values
# How it was run: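 Cells are treated with compound, grown, and their growth is then scored against vehicle-only cultures of the same repair-deficient yeast strain.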
# [2] = NCI Yeast Anticancer Drug Screen. Data for the mec2-1 strain (AID 157); details: S. cerevisiae mec2-1 strain, at 50.0 µM, hits give high values
# How it was run: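 Yeast mec2-1 mutant treated with compound. Readout: growth inhibition vs vehicle controls.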
# [3] = NCI Yeast Anticancer Drug Screen. Data for the sgs1 mgt1 strain (AID 161);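 also: 0% = growth of cultures given vehicle only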; details: S. cerevisiae sgs1 mgt1 strain, at 50.0 µM, hits give high values
# How it was run: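 Inhibition of yeast growth, normalised to vehicle-treated controls, is reported for a strain bearing genetic alterations in DNA damage repair.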
# [4] = NCI Yeast Anticancer Drug Screen. Data for the bub3 strain (AID 167); details: S. cerevisiae bub3 mutant strain, at 50.0 µM, hits give high values
# How it was run: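 Part of a panel of yeast mutants defective in DNA damage repair or cell cycle regulation. Each strain is grown with compound, and inhibition is calculated relative to solvent-treated cultures.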
# [5] = NCI Yeast Anticancer Drug Screen. Data for the mlh1 rad18 strain (AID 175); details: S. cerevisiae mlh1 rad18 strain growth inhibition; at 50.0 µM; hits give high values
# How it was run: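 Yeast w/ defined DNA-repair lesions; compound exposure; growth vs vehicle controls → % inhibition.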
# [6] = NCI Yeast Anticancer Drug Screen. Data for the cln2 rad14 strain (AID 165);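 also: 0% = growth equal to vehicle treated cultures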; details: S. cerevisiae cln2 rad14 strain, at 50.0 µM, hits give high values
# How it was run: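 cln2 rad14 yeast strain; compound exposure; growth inhibition read vs vehicle controls.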
Structure (SMILES),growth inhibition [1],growth inhibition [2],growth inhibition [3],growth inhibition [4],growth inhibition [5],growth inhibition [6]
CN(C)c1c(F)c(F)c(N=Nc2ccccc2)c(F)c1F,0.75%,-2.6%,1.15%,16.8%,-12.1%,
Cc1ccc(-c2oc(-c3ccc(C)cc3)c3cc(C)c(C)cc23)cc1,4.8%,,-6.7%,-8.6%,-4.6%,8.5%
CC(=O)OCC1OC(OC(C)=O)C(N(C)C(C)=O)C(OC(C)=O)C1OC(C)=O (stereo not drawn),32.8%,,26.8%,-0.55%,35.6%,20.6%
Cn1c(=O)c2ncn(CC3CCCCC3)c2n(C)c1=O,6.15%,,5.05%,2.05%,-4.95%,-5.9%
O=C(O)/C=C\C(Cl)(Cl)Cl,-6.35%,,-6.7%,-41%,-13.4%,4.15%
N#CC(NCCc1ccccc1)c1ccccc1 (stereo not drawn),2.45%,,-32.8%,-56.7%,-3.95%,-20.1%
O=C(O)/C=C/C1CCCCC1,26.4%,,3.95%,,21.2%,4.35%
O=C(O)C(CCc1ccccn1)c1ccccc1 (stereo not drawn),-4.2%,,-26.2%,-44.4%,-0.55%,-17.6%
O=C(O)c1cccc2c1cc(Br)c1ccccc12,22.6%,,32%,15.8%,24.7%,-42.5%
Cn1ccc2c3ccn(C)c3ccc21,-15.8%,,-5.25%,-19.9%,23.1%,56.7%
COc1c2ccoc2cc2oc(=O)ccc12,10%,,12.8%,22.4%,20.4%,14.3%
CC1=CC(O)C(Br)C(C)(C)C12CCC(C)(Cl)C(Br)C2 (stereo not drawn),90.1% (active),,89.8% (active),89.9% (active),89.3% (active),81.8% (active)
Nc1nc(Nc2ccccc2)c2ncn(C3OC(CO)C(O)C3O)c2n1 (stereo not drawn),12.7%,,0.25%,3.6%,-12.3%,-1.35%
CC(C)(C)NC(=O)NCc1ccccc1Cl,2.9%,,-2.7%,-0.75%,-8.35%,-52.5%
O=C(N/N=C/c1ccc(Cl)c([N+](=O)[O-])c1)C(O)(c1ccccc1)c1ccccc1,10.2%,,12.4%,-1%,-19.1%,-4.45%
Cc1cccc(Cl)c1NC(=O)NCCCN1CCOCC1,2.8%,,6.2%,-1.75%,6.45%,14.1%
C=CCC(OC(=O)C=C(C)C)c1ccc2c(c1)OCO2 (stereo not drawn),-23.6%,,-6.65%,38.8%,6.3%,-5.5%
COc1cccc2c1C(=O)c1c(O)c3c(c(O)c1C2=O)CC(O)(C(C)=O)CC3O (stereo not drawn),61.5%,,39%,34.4%,50.5%,17.1%
CC(C)(CO)NC(=O)c1ccccc1Br,-31.9%,,-8.6%,-13.9%,7.8%,1.55%
NSC(=S)NCc1ccco1,1%,,7.75%,15.8%,13.7%,-52.1%
Cc1cc2c(c(S(=O)(=O)c3ccccc3[N+](=O)[O-])c1)NCCC2,2.95%,,3.3%,14.8%,-15.8%,-23.4%
CN=C(N)NC,-0.1%,,15.1%,8.55%,20.1%,24.1%
COc1ccc(/C=N/n2cnc3c(sc(=S)n3-c3ccccc3)c2=O)cc1,23%,,-8.45%,-23.7%,12.8%,-1.7%
O=C(O)c1ccccc1CC(C(=O)O)C(=O)O,14.8%,,3%,-0.6%,6.15%,7.95%

Structure (SMILES),growth inhibition [1],growth inhibition [2],growth inhibition [3],growth inhibition [4],growth inhibition [5],growth inhibition [6]
c1ccc2c(c1)ccc1nc3c4ccccc4c4ccccc4c3nc12,13.6%,,-6.9%,13%,13.8%,-3.45%
CC1=NN2C(c3ccc(Cl)cc3)=CSC2=NC(C)(C)C1,16.6%,,-3.1%,-8.6%,-13.2%,5.8%
CCOC(=O)/C(Cc1ccc2c(c1)OCO2)=N\O,-3.05%,,-12.9%,2.25%,-1.1%,-2.25%
CCOc1ccc(C2Oc3c(cccc3OC)C=C2[N+](=O)[O-])cc1OCC (stereo not drawn),38.8%,,32.5%,42.2%,5.7%,11.4%
N#Cc1c(C#N)c(-c2ccccc2)n(-c2ccccc2)c1N,10.7%,,-29.7%,-11.2%,-22.1%,-12.8%
CC(C)C1=CC(=Nc2ccc(N(C)C)cc2)C=CC1=O,-1.35%,,9.5%,18%,-13.1%,-29.2%
[O-]c1c[n+](CC[n+]2cc([O-])on2)no1,13.7%,,-13.2%,-19.6%,-14.7%,40.5%
Cc1n(C)c(=O)c2ccccc2[n+]1C,5.35%,,-7%,1.95%,6.4%,-3.3%
O=C1CC(c2ccccc2)C(c2ccccc2)C1C(=O)OC1CCCCC1 (stereo not drawn),0.5%,,0.65%,0.55%,-15.4%,-62.5%
COC(=O)CCC(=O)Nc1ccccc1C(F)(F)F,,5.3%,7.65%,8.45%,1%,3.2%
CCOC(=O)N1C=Cc2c(c3ccccc3n2C)N1C(=O)OCC,,1%,2.15%,5.7%,-6.95%,-6.3%
Cc1ccc(NC(=O)c2ccc(C)c(N)c2)c(C)c1,,-21.2%,-15.8%,-25.1%,-5.7%,-9.7%
O=C1NCC2(CCN(Cc3ccccc3)CC2)N1c1ccccc1,,3.05%,2.4%,-13.1%,13.7%,4.85%
CC(=O)NC1=NCC(CSc2nc3ccccc3s2)S1 (stereo not drawn),,-14.3%,5.65%,9.7%,4.3%,-26.2%
COc1ccc(C2(C3NCCC4=C3CCCC4)CC2)cc1 (stereo not drawn),,-5.75%,32%,-3.7%,23.6%,-4.1%
NS(=O)(=O)c1ccc(N=Cc2ccccc2)cc1,,,12.6%,15.2%,10.1%,5.45%
Cc1ccccc1C(=O)OCC(=O)c1ccc(-c2ccccc2)cc1,,-9.4%,-1.35%,14%,-20.7%,-37.5%
COC(=O)/C=C(/C(=O)OC)C1(C)c2cc(C(=O)OC)c(C(=O)OC)c(N)c2C(=N)N1c1ccccc1 (stereo not drawn),,25.9%,1%,-5.15%,-0.9%,-12.4%
O=C(NCCO)Nc1ccccc1F,,3.65%,-3.65%,-7.75%,5.55%,-27.3%
Clc1ccc2c(c1)nnn1nccc21,,17.6%,-9.8%,13.8%,14.8%,10.9%
Nc1nc(Cl)c2ncn(C3OC(CO)C(O)C3O)c2n1 (stereo not drawn),,-3.65%,-1.9%,-5.2%,1.4%,-34.5%
CCOC(=O)/C=C/SCCC(=O)OC,,21.9%,7.9%,15%,40.8%,12.4%
CSc1ccc(NC(=O)Nc2cccc(F)c2)cc1,,11.9%,27.2%,42.5%,35.6%,-18.5%
